Where “and” joins values, the source holds several entries; their conditions need not be identical. Equal entries are not always repeated. Records with an inconclusive call do not appear. More than one record can exist for a structure, and the calls need not agree. Calls of active or inactive are those of the source. Calls follow the shape of the dose curve; as a rule, active = well fitted curve in the direction sought with a large enough effect; inconclusive = small, poorly fitted or top-dose-only effect, or another doubt; inactive = no such curve, though single readings can be large; an effect the other way counts as inactive or inconclusive.
Columns and labels:
[1] = qHTS Screen of the MIPE 4.0 Collection Against Ewings Sarcoma (RDES) (AID 1259252); conditions: RD-ES Ewing sarcoma viability, CellTiter-Glo, 48 h; series mostly up to 45.8 µM; also: nearly all actives have a fitted effect of over 35% in size; also: potency is read from the fitted curve at half-maximal effect
Summary of the method: (§1)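 Log-phase cells in RPMI with 5% FBS attached for 4 h, then received compounds as a titration for 48 h at 37C, 5% CO2. Viability was read by CellTiter-Glo luminescence and normalized to DMSO and no-cell wells.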

[2] = qHTS Screen of the MIPE 4.0 Collection Against Ewings Sarcoma (TC71) (AID 1259253); conditions: TC71 Ewing sarcoma viability, CellTiter-Glo, 48 h; series mostly up to 45.8 µM; also: nearly all actives have a fitted effect of over 40% in size; also: potency is read from the fitted curve at half-maximal effect
Summary of the method: as §1

[3] = qHTS Screen of the MIPE 4.0 Collection Against Ewings Sarcoma (TC32) (AID 1259256); conditions: TC32 Ewing sarcoma viability, CellTiter-Glo, 48 h; series mostly up to 45.8 µM; also: nearly all actives have a fitted effect of over 45% in size; also: potency is read from the fitted curve at half-maximal effect
Summary of the method: as §1

[4] = P-glycoprotein substrates identified in KB-8-5-11 adenocarcinoma cell line, qHTS therapeutic library screen (AID 1346987); conditions: KB-8-5-11 (P-gp overexpressing) viability, CellTiter-Glo, 72 h; series mostly up to 44.5 µM; also: nearly all actives have a fitted effect of over 65% in size; also: potency is read from the fitted curve at half-maximal effect
Summary of the method: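 Steps: plate 500 KB-8-5-11 cells/well in DMEM + 10% FCS (colchicine removed); pin compounds in dose-response; incubate 72 h, 37 degree C, 5% CO2; add CellTiter-Glo, 5 min; read luminescence.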

[5] = NS1 protein of Zika virus - qHTS assay to identify small molecule inhibitors in human HEK 293 cells (AID 1347053); conditions: HEK293 ZIKV MR766 infection, NS1 TR-FRET, 24 h; series mostly up to 46.1 µM; also: nearly all actives have a fitted effect of over 55% in size; also: potency is read from the fitted curve at half-maximal effect
Summary of the method: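 Following 20 h seeding, HEK 293 cells took compound, then 1 h later ZIKV MR766 (MOI = 0.5). Incubation ran 24 h at 37 C before TR-FRET detection of NS1; a drop in signal indicates inhibition.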

[6] = Identifying Small Molecule Inhibitors of Pancreatic Cancer Stem Cells (SN12C, Adherent) (AID 1259358); conditions: viability/growth inhibition; series mostly up to 46.1 µM;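 also: cell survival measured after 48 h of compound exposure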; also: potency is read from the fitted curve at half-maximal effect
Summary of the method: (§2)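 Spheroids grown 14 days in stem cell media on hydrogel-coated nonadherent plates; 2D lines seeded directly. Compounds added after 4 h attachment, 48 h at 37C, 5% CO2; CellTiter-Glo luminescence normalized to DMSO (no inhibition) and no-cell wells (full inhibition).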

[7] = Identifying Small Molecule Inhibitors of Pancreatic Cancer Stem Cells (Panc1, Spheroid) (AID 1259359); conditions: Panc1 spheroid cancer stem cell viability; series mostly up to 46.1 µM;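 also: compound exposure lasted 48 h before reading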
Summary of the method: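 Spheroids grown 14 days in stem cell media on nonadherent hydrogel before screening; cells attached 4 h, then compound exposure 48 h at 37C, 5% CO2. CellTiter-Glo luminescence normalized to DMSO (no inhibition) and no-cell wells (full inhibition).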

[8] = Identifying Small Molecule Inhibitors of Pancreatic Cancer Stem Cells (A278, Adherent) (AID 1259361); conditions: series mostly up to 46.1 µM; also: nearly all actives have a fitted effect of over 35% in size
Summary of the method: as §2

[9] = P-glycoprotein substrates identified in KB-3-1 adenocarcinoma cell line, qHTS therapeutic library screen (AID 1346986); conditions: KB-3-1 parental cells viability, CellTiter-Glo, 72 h; series mostly up to 44.5 µM; also: nearly all actives have a fitted effect of over 60% in size;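 also: potency is read from the fitted curve at half-maximal effect; potency is for cytotoxicity meaning loss of cell viability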
Summary of the method: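 KB-3-1 parental and colchicine-selected P-gp-overexpressing KB-8-5-11 cells (colchicine omitted during assay), 500 cells/well, dosed in dose-response for 72 h at 37 °C; CellTiter-Glo luminescence. Cytotoxic: curve class -1.1 to -2.4, max response >50%, AC50 < 10 uM.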

[10] = Identifying Small Molecule Inhibitors of Pancreatic Cancer Stem Cells (A2780, Spheroid) (AID 1259357); conditions: Potency: A2780 spheroid viability; series mostly up to 46.1 µM;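 also: spheroids pre-formed over 14 days in stem cell medium on hydrogel; compound exposure lasted 48 h before the ATP luminescence read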
Summary of the method: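 Pre-formed 14-day tumor spheroids or adherent cells dosed and incubated 48 h, 37C, 5% CO2. Viability assessed by CellTiter-Glo.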

[11] = Identifying Small Molecule Inhibitors of Pancreatic Cancer Stem Cells (Panc1, Adherent) (AID 1259362); conditions: Potency: viability; series mostly up to 46.1 µM;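 also: compound exposure lasted 48 h before the viability read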
Summary of the method: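 After a 4 h attachment period, compounds were pinned into wells and cultures held 48 h under standard incubator conditions. Viability was then measured as CellTiter-Glo luminescence following 10 min at room temperature.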

CC[C@]1(O)C[C@H]2CN(CCC3=c4ccccc4=N[C]3[C@@](C(=O)OC)(c3cc4c(cc3OC)N(C)[C@H]3[C@@](O)(C(N)=O)[C@H](O)[C@]5(CC)C=CCN6CC[C@]43[C@@H]65)C2)C1
Potency [1]: 0.0033 µM (active)
Potency [2]: 0.0264 µM (active)
Potency [3]: inactive
Potency [4]: 1.48 µM (active)
Potency [5]: 1.66 µM (active)

CCNC(=O)c1noc(-c2cc(C(C)C)c(O)cc2O)c1-c1ccc(CN2CCOCC2)cc1
Potency [1]: 0.105 µM (active)
Potency [2]: 0.118 µM (active)
Potency [3]: 0.059 µM (active)
Potency [6]: 0.0105 µM (active)
Potency [7]: inactive
IC50 (viability decrease) [8]: 0.0037 µM (active)
Potency [4]: 0.0731 µM (active)

COc1ccc(CCC(=O)Nc2nc3ccc(Cl)cc3s2)cc1OC
Potency [1]: 20.9 µM (active)
Potency [2]: 18.7 µM (active)
Potency [3]: 13.2 µM (active)
Potency [4]: inactive
Potency [5]: inactive

O=C(CC12CC3CC(CC(C3)C1)C2)Nc1cccc2nc(NCCNCCO)ccc12
Potency [1]: 14.8 µM (active)
Potency [2]: 7.43 µM (active)
Potency [3]: 13.2 µM (active)
Potency [4]: inactive
Potency [5]: inactive

COc1ccc(-c2cc(=O)c3c(O)cc(O[C@@H]4O[C@H](CO[C@@H]5O[C@@H](C)[C@H](O)[C@@H](O)[C@@H]5O)[C@@H](O)[C@H](O)[C@@H]4O)cc3o2)cc1O
Potency [1]: 18.7 µM (active)
Potency [2]: 18.7 µM (active)
Potency [3]: 26.4 µM (active)
Potency [4]: inactive
Potency [5]: inactive

Cc1ccc(S(=O)(=O)Nc2nc3ccccc3nc2Nc2ccc3nsnc3c2)cc1
Potency [1]: 8.12 µM (active)
Potency [2]: 12.9 µM (active)
Potency [3]: 16.2 µM (active)
Potency [9]: inactive and 20.6 µM (active)
Potency [4]: inactive and 2.91 µM (active)
Potency [5]: inactive

CCOC(=O)[C@H](CCc1ccccc1)N[C@@H](C)C(=O)N1CCCC1C(=O)O (some centres undefined)
Potency [1]: 20.9 µM (active)
Potency [2]: 16.6 µM (active)
Potency [3]: 16.6 µM (active)
Potency [4]: inactive
Potency [5]: inactive

Cc1cc2c(cc1C1(c3ccc(C(=O)O)cn3)CC1)C(C)(C)CCC2(C)C
Potency [1]: inactive
Potency [2]: inactive
Potency [3]: inactive
Potency [10]: inactive
Potency [6]: inactive
Potency [9]: inactive
Potency [4]: inactive
Potency [5]: inactive

CC(C)N(CCCNC(=O)Nc1ccc(C(C)(C)C)cc1)C[C@H]1O[C@@H](n2cc(Br)c3c(N)ncnc32)[C@H](O)[C@H]1O
Potency [1]: 23.5 µM (active)
Potency [2]: 18.7 µM (active)
Potency [3]: 20.9 µM (active)
Potency [4]: inactive

CC1=C(CC(=O)O)c2cc(F)ccc2C1=Cc1ccc(S(C)=O)cc1 (centres undefined)
Potency [1]: 1.18 µM (active)
Potency [2]: 1.32 µM (active)
Potency [3]: 1.48 µM (active)
Potency [4]: inactive

COc1cc2nccc(Oc3ccc(NC(=O)Nc4cc(C)on4)c(Cl)c3)c2cc1OC
Potency [1]: 2.35 µM (active)
Potency [2]: 2.64 µM (active)
Potency [3]: 2.96 µM (active)
Potency [6]: 16.6 µM (active)
Potency [4]: 11.8 µM (active) and 13 µM (active)

O=C(NCCCCN1CCOCC1)c1cc2ccccc2o1
Potency [1]: inactive
Potency [2]: inactive
Potency [3]: inactive
Potency [9]: inactive
Potency [4]: inactive

CCCCC[C@H](O)C=C[C@H]1[C@H](O)CC(=O)[C@H]1CC=CCCCC(=O)O
Potency [1]: inactive
Potency [2]: 18.7 µM (active)
Potency [3]: 20.9 µM (active)
Potency [9]: inactive
Potency [4]: inactive

CC(C)Oc1cc(Nc2nc(N[C@@H](C)c3ccc(F)cn3)ncc2Cl)[nH]n1
Potency [1]: 16.6 µM (active)
Potency [2]: 16.6 µM (active)
Potency [3]: 16.6 µM (active)
IC50 (viability decrease) [8]: 13.2 µM (active)
Potency [9]: 10.3 µM (active)
Potency [4]: 4.69 µM (active) and 8.2 µM (active)
Potency [5]: inactive

CC(=O)N1CCN(c2ccc(OCc3nn(C)c(C)c3-c3cccc4c(CCCOc5cc(C)c(Cl)c(C)c5)c(C(=O)O)n(Cc5cccnc5)c34)cc2)CC1
Potency [1]: 20.9 µM (active)
Potency [2]: 20.9 µM (active)
Potency [3]: 20.9 µM (active)
Potency [4]: inactive
Potency [5]: inactive

CN(C)CCOc1ccc(-c2nc(-c3ccc4c(c3)CCC4=NO)c(-c3ccncc3)[nH]2)cc1
Potency [1]: 33.2 µM (active)
Potency [2]: 26.4 µM (active)
Potency [3]: 23.5 µM (active)
Potency [4]: inactive

CCOC(=O)N1CCN([N+]([O-])=NOc2cc(ON=[N+]([O-])N3CCN(C(=O)OCC)CC3)c([N+](=O)[O-])cc2[N+](=O)[O-])CC1
Potency [1]: inactive
Potency [2]: inactive
Potency [3]: 4.18 µM (active)
Potency [9]: inactive
Potency [4]: inactive
Potency [5]: inactive

C[C@@]1(c2cc(-c3cncnc3)c(F)cc2F)CCSC(N)=N1
Potency [1]: inactive
Potency [2]: inactive
Potency [3]: inactive
Potency [9]: inactive
Potency [4]: inactive
Potency [5]: inactive

CC(=O)NCCC(=O)N[C@@H](CCC(N)=O)C(=O)N[C@@H](CO)C(=O)N[C@@H](CCC(N)=O)C(=O)N[C@@H](CCC(N)=O)C(=O)N[C@H](C(=O)N[C@@H](Cc1ccccc1)C(=O)N[C@]1(C)CCCCCCC=CCCC[C@@](C)(C(=O)N[C@@H](CCC(N)=O)C(=O)N[C@@H](CC(N)=O)C(N)=O)NC(=O)[C@H](CC(C)C)NC(=O)[C@H](CC(C)C)NC(=O)[C@@H](CCCNC(=N)N)NC(=O)[C@H](Cc2c[nH]c3ccccc23)NC(=O)[C@H](CC(C)C)NC(=O)[C@H](CC(N)=O)NC1=O)[C@H](C)O
Potency [1]: 18.7 µM (active)
Potency [2]: 20.9 µM (active)
Potency [10]: inactive
Potency [6]: inactive
Potency [11]: inactive
Potency [9]: inactive
Potency [4]: inactive
